CHOP inhibitor: CHOP inhibition in unfolded protein response; CHO-K1 CHOP-promoter luciferase, tunicamycin-induced, 15-18 h; inhibition, % at 10 µM; 3.8% of 220,000 active; AID 2732;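 active means compounds that reduced the stress-induced luciferase reporter signal by more than about 70% of percent inhibition, limit read from the data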;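 further: 0% = tunicamycin plus vehicle and 100% = wells without tunicamycin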
Arbovirus anti: blocks arbovirus infection; arbovirus infection cell-based antiviral screen; inhibition, % at 10 µM; 0.37% of 200,000 active; AID 1251; in the data active means inhibition above about 30%
Lmaj promast: Leishmania major promastigote growth inhibition | Leishmania major promastigotes, resazurin fluorescence viability | inhibition, % at 10 µM | 9% of 200,000 active; in the data active means inhibition above about 50%;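 further: promastigotes grown with compound for 44 hours at 28 °C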
WT yeast gro inh: growth inhibition of WT yeast, mitochondrial fusion screen; mitochondrial fusion phenotypic screen, WT strain; inhibition, % at 10 µM; 2.1% of 190,000 active; in the data active means inhibition above about 58%; tested in S. cerevisiae
The depositor's hits bear a star; nt = no result given. Hits are enriched below; roughly 12% of the tested compounds scored in any of these assays.

SMILES | CHOP inhibitor | Arbovirus anti | Lmaj promast | WT yeast gro inh
Cc1c(C(=O)N2CCc3ccccc3C2)oc2ccc(S(=O)(=O)N3CC(C)CC(C)C3)cc12 (centres undefined) | 42 | 5 | 1 | 31
Cc1ccc(S(=O)(=O)c2c(N)n(CC3CCOC3)c3nc4ccccc4nc23)cc1 (centres undefined) | 32 | -15 | 60* | 10
COCCCNCCCCOc1cccc(Br)c1 | 25 | -19 | 99* | 15
Cc1ccc(-c2nc(N/N=C/c3ccncc3)c3ccccc3n2)cc1 | 81* | -24 | 1 | 47
Cn1nc(C(F)(F)F)c(C#N)c1N1CCN(c2cccc(C(F)(F)F)c2)CC1 | 45 | 3 | -8 | 9
CCOC(=O)c1c(NC(=O)CSc2nnc(C)s2)sc2c1CCC(CC)C2 (centres undefined) | 35 | -3 | 6 | 13
COc1ccc(-n2nc([N+](=O)[O-])c(=NCCc3ccc(C)cc3)n2O)cc1 | 15 | -24 | 80* | 1
CCCCCCCCCCS(=O)(=O)N/N=C/c1ccccc1OC | 82* | -26 | 20 | 52
CC(C)Oc1cccc(C(=O)NC(=S)Nc2ccccc2)c1 | 32 | 36* | 86* | 50
CCc1ccc(NC(=S)Nc2ccc3[nH]c(=O)[nH]c3c2)cc1 | -9 | nt | nt | nt
COc1ccc(CCNC(=O)C2CC(c3ccccc3F)=NO2)cc1 (centres undefined) | -4 | nt | nt | nt
N#C/C(=C\c1ccc(O)c([N+](=O)[O-])c1)c1nc2ccccc2s1 | 12 | 46* | -10 | 56
CC(C)[C@@H]1CC[C@@H](C)C[C@H]1OC(=O)C[n+]1cc(-c2ccc(Cl)cc2)n2c1CCCCC2 | 10 | nt | nt | nt
CN1C2C=C(N(CCc3c[nH]c4ccccc34)C(=O)c3ccc(Cl)cc3)CC1CC2 (centres undefined) | 53 | -30 | 101* | 22
COc1cccc(NC(=O)C(=S)NC2CCCCC2)c1 | 50 | 6 | -8 | 59*
O=C(/C=C/c1cccs1)c1cc(Br)ccc1OC(=O)N1CCOCC1 | -21 | -30 | 72* | 18
CC(C)c1ccc(N(CC(=O)Nc2ccc(S(=O)(=O)N3CCOCC3)cc2)S(C)(=O)=O)cc1 | 17 | -11 | 90* | -2
CCOC(=O)N1CCN(c2ncnc3c2oc2nc(C(C)C)c4c(c23)CCC4)CC1 | 65 | -16 | -8 | 7
O=C(NCc1cccnc1)c1csc2c1CCCC2 | 12 | -2 | 52* | 3
Cc1cc(-c2sccc2Br)nc(-n2cccc2)n1 | -3 | 6 | -3 | 69*
O=c1cc(-c2ccccc2Cl)oc2c(NS(=O)(=O)c3cccs3)ccc(O)c12 | 17 | nt | nt | nt
C=C(C)C1CC=C(C(=O)O)CC1 (centres undefined) | -12 | nt | nt | nt
Cc1ccccc1CC1(CO)CCCN(Cc2nc(-c3cccs3)oc2C)C1 (centres undefined) | 19 | -3 | 55* | 31
O=C(c1ccc(F)cc1)N1CCN(c2cc(N3CCCCC3)c(F)cc2[N+](=O)[O-])CC1 | 24 | -4 | -1 | 37
COc1ccc(Oc2nnnn2-c2ccccc2)cc1 | -9 | -6 | -5 | -15
SMILES | CHOP inhibitor | Arbovirus anti | Lmaj promast | WT yeast gro inh
O=C(Nc1ccc(Cl)cc1)N1CCSC1=NCc1ccccc1 | 15 | nt | nt | nt
CC(=O)c1ccc(N=C2SCCCN2C(=O)C2CCCC2)cc1 | 0 | 5 | 64* | -4
C/C(=N\NC(=O)c1ccccn1)c1ccc(C(=O)O)s1 | -9 | -1 | -6 | 1
CC(C)CCNC(=O)C(c1ccc(O)cc1)N(Cc1cccs1)C(=O)C1COc2ccccc2O1 (centres undefined) | 60 | -31 | 100* | 18
CC(=O)Nc1ccc(SCC(=O)c2cc(C)n(-c3ccccc3F)c2C)cc1 | 45 | -6 | 81* | -28
CCC(C)NC(=S)N1CCN(Cc2ccc3c(c2)OCO3)CC1 (centres undefined) | -12 | 9 | 14 | -13
O=C(c1ccc(CS(=O)(=O)c2ccc(Br)cc2)o1)N1CCN(C2CCCCC2)CC1 | -6 | 7 | 99* | -3
COc1ccccc1N1CCN(C(=O)c2oc3ccc(Br)cc3c2C)CC1 | 41 | -3 | -5 | 79*
CCCCS(=O)(=O)NC1=NCN(Cc2ccco2)CN1 | 22 | 6 | 2 | -5
Cc1ccc(C(=O)N/C(=C\c2ccco2)C(=O)NCCc2c[nH]c3ccccc23)cc1 | -19 | -3 | 8 | 5
COC(=O)c1c(-c2c(Cl)cccc2Cl)noc1C(=O)NNC(=O)N(C)C | -26 | nt | nt | nt
O=C(CSc1n[nH]c(-c2ccccc2)n1)Nc1ccc(Br)cn1 | 30 | 10 | 54* | 2
C/C=C\C(=O)Nc1cccc(C2=NOC3(C2)C[C@H](C(N)=O)N(C(=O)[C@H]2CCC(=O)N2)C3)c1 (some centres undefined) | -1 | nt | nt | nt
CCn1c(=N)n(CC(O)COc2ccc(C)cc2)c2ccccc21 (centres undefined) | 3 | nt | nt | nt
COCC(=O)Nc1nc2n(n1)C(c1ccc(OC)cc1)CC(c1ccc(OC)cc1)N2 (centres undefined) | -2 | 1 | -6 | 6
CCC(C)(C)n1nnnc1C(c1cccnc1)N1CCN(c2cccc(C(F)(F)F)c2)CC1 (centres undefined) | -18 | 5 | 95* | 14
CCOc1ccc(Nc2nc(N3CCCCC3)nc(N3CCCCC3)n2)cc1 | 40 | 3 | 59* | 61*
COC(=O)C1=C(C)C(c2ccc(OC)cc2OC)NC(=O)N1 (centres undefined) | 20 | 6 | -3 | -13
COc1ccc(S(=O)(=O)Cc2ccc(C(=O)N3CCN(c4cc(Cl)ccc4C)CC3)o2)cc1 | 41 | 5 | -6 | 42
Cc1ccc(C2CC(c3ccc(Cl)cc3)=NNC2=O)cc1 (centres undefined) | 56 | -1 | 2 | 13
COc1ccc(Cl)cc1NC(=S)N(CCCN1CCOCC1)Cc1cn(C)c2ccccc12 | -21 | -5 | 100* | 15
CC1CCc2nc(NC(=O)CN3CCN(c4ccc(F)cc4)CC3)sc2C1 (centres undefined) | 57 | -19 | 42 | 67*
COc1ccccc1OCCN1CSC(=S)N(C)C1 | 29 | -34 | 100* | 29
CCc1ccc(-n2c(C)n[nH]c2=S)cc1 | -16 | -5 | -6 | 5
O=c1c2cc(Br)ccc2nc(-c2ccc([N+](=O)[O-])cc2)n1O | 22 | -7 | -12 | 26
SMILES | CHOP inhibitor | Arbovirus anti | Lmaj promast | WT yeast gro inh
Cc1nn(Cc2ccccc2Cl)c(C)c1NC(=O)CCCn1nc([N+](=O)[O-])c(Cl)c1C | 30 | 1 | 12 | -6
CCS(=O)(=O)N1CCN(C2Cc3ccccc3C2)CC1 | 14 | -4 | 1 | 0
Cc1ccc(C(=O)/C=C/c2ccc3c(c2)OCCO3)c(O)c1 | -66 | nt | nt | nt
COc1ccc(C(=O)N/N=C/c2ccc(OC)c(OS(=O)(=O)c3ccccc3)c2)cc1 | 21 | -16 | 91* | 17
CC(C)Oc1ccc(C(=O)Nc2nnc(SCC(=O)N3CCOCC3)s2)cc1 | 66 | 3 | -4 | 27
COc1ccccc1C1CN(c2ccc(F)cc2F)N=C1c1cccs1 (centres undefined) | 27 | -9 | 4 | 79*
Cc1cc(C(C)(C)C)cc(S(=O)(=O)Nc2ccc(O)c(C(=O)O)c2)c1C | 21 | 17 | -6 | 0
CCc1nnc(NC(=O)c2ccc(-c3ccc([N+](=O)[O-])cc3Cl)o2)s1 | 56 | -7 | -4 | -4
COc1ccc(N(CC(=O)NCCC2=CCCCC2)S(=O)(=O)c2ccccc2)c(OC)c1 | 37 | 14 | 6 | -7
O=C(Nc1ccccc1)c1ccc(NC2CCCCC2)c(S(=O)(=O)N2CCOCC2)c1 | -3 | 6 | 61* | 25
CCOCCCNC(=S)NCCCNc1nc2c(C)c(C)ccc2cc1C#N | 14 | -24 | 21 | 74*
COc1ccccc1Nc1nc(NCC2CCCO2)c2ccccc2n1 (centres undefined) | 32 | 11 | 100* | 24
O=C(O)c1ccc2ncc(NC(=O)c3ccc(F)cc3)c(=O)n2c1 | 6 | nt | nt | nt
CCNC(=O)CN1C(=O)NC(Cc2ccccc2)(Cc2ccccc2)C1=O | -8 | 0 | -5 | 2

High-throughput results: PubChem, several laboratories
